Assay results taken from PubChem BioAssay (NCATS).
Inconclusive results are not listed. Entries that show only a call come without a potency. Activity calls are given as the source filed them. Calls follow the shape of the dose curve; as a rule, active = well fitted inhibition curve with a large enough effect; inconclusive = small, poorly fitted or top-dose-only effect; inactive = no such curve, though single readings can be large or run the other way.

Assay: S16 Schwann cell PMP22 intronic element firefly luciferase assay (AID 624032); also: nearly all actives have a fitted effect of over 30% in size
Details: S16 rat Schwann cells, PMP22 element FLuc, 24 h; series mostly up to 57.5 µM
Summary of the method: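 Rat S16 Schwann cells stably carrying a PMP22 intronic element-driven Fluc reporter were seeded overnight, then exposed to compounds for 24 h at 37 °C. Luminescence was normalized to PTC124 (positive control) and DMSO (0% activity).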
Potency is read from the fitted curve at half-maximal effect.

Row | SMILES | Potency
1 | O=C(CCCCCCCCCCCCC1CCCC1)Nc1ccc(S(=O)(=O)c2ccc(NC(=O)CCCCCCCCCCCCC3CCCC3)cc2)cc1 | inactive
2 | Oc1cc(O)cc(O)c1 | inactive
3 | NCC(O)CC(=O)O (stereo unspecified) | inactive
4 | CN[C@@H]1[C@H](O[C@H]2[C@H](O[C@H]3[C@H](O)[C@@H](O)[C@H](N=C(N)N)[C@@H](O)[C@@H]3N=C(N)N)O[C@@H](C)[C@]2(O)C=O)O[C@@H](CO)[C@H](O)[C@H]1O | inactive
5 | NC(=O)C1c2ccccc2CCc2ccccc21 | inactive
6 | CCOC(=O)[C@@H](N)CS | 0.0573 µM (active)
7 | COC1=C(OC)C(=O)C(C/C=C(\C)CC/C=C(\C)CC/C=C(\C)CC/C=C(\C)CC/C=C(\C)CC/C=C(\C)CC/C=C(\C)CC/C=C(\C)CC/C=C(\C)CCC=C(C)C)=C(C)C1=O | 0.642 µM (active)
8 | CCCCCCCCCCCCCCCCOCCOCCOCCOCCOCCOCCOCCOCCOCCOCCOCCOCCOCCOCCOCCOCCOCCOCCOCCOCCO | 22.8 µM (active)
9 | CS(=O)(=O)c1ccc([C@@H](O)[C@@H](COC(=O)CN)NC(=O)C(Cl)Cl)cc1 | inactive
10 | CC(=O)Nc1ccc(OC(C)=O)cc1 | inactive
11 | NC(=S)NS(=O)(=O)c1ccc(N)cc1 | inactive
12 | COc1cc(S(C)=O)ccc1-c1nc2ncccc2[nH]1 (stereo unspecified) | inactive
13 | Cc1nc(NS(=O)(=O)c2ccc(N)cc2)nc(C)c1Br | inactive
14 | O=C(CCCN1CCN2CCCC2C1)c1ccc(F)cc1 (stereo unspecified) | inactive
15 | O=C(O)COc1ccc(CCNS(=O)(=O)c2ccccc2)s1 | inactive
16 | [O]=[Bi][O]C(=O)[O][Bi]=[O] | inactive
